An excerpt weighted towards active compounds, which were near 7.6% of everything screened.
MCF10A rerep = induces DNA re-replication in MCF 10a normal breast cells; 350,000 compounds, 2.9% hits; MCF 10A DNA re-replication, Hoechst nuclear intensity, 48 h; Potency, µM (doses to about 46.1 µM), most hits filed as activators; note: nearly all actives have a fitted effect of over 50% in size
KB-V1 MDR tox = KB-V1 MDR subline cytotoxicity | 400,000 compounds, 3.4% hits | Potency, µM (doses to about 46.1 µM), most hits filed as cytotoxic | AID 1347076 | KB-V1 MDR cells viability, CellTiter-Glo, 72 h; note: nearly all actives have a fitted effect of over 60% in size
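Following 72 h at 37 degrees C with compound, KB-V1 cell viability was read by CellTiter-Glo luminescence, medium being phenol-red-free DMEM plus 10% FBS; concentration-response parameters came from normalized, curve-fitted qHTS data.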
KB-3-1 tox = kills parental KB-3-1 adenocarcinoma cells. Potency, µM (titrated, usually from 46.1 µM), usual class: cytotoxic. 400,000 compounds, 1.4% hits. KB-3-1 viability, CellTiter-Glo ATP luminescence, 72 h. AID 1347075; note: nearly all actives have a fitted effect of over 60% in size
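KB-3-1 parental drug-naive adenocarcinoma cells in DMEM/10% FBS, incubated 72 h at 37 C with pin-transferred compounds across a concentration series. Viability by CellTiter-Glo luminescence; concentration-response curves fitted after normalization.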
KCNH2 3.1 block = inhibitors of human KCNH2 3.1 potassium channel isoform; 340,000 compounds, 0.95% hits; U2OS KCNH2 3.1, thallium flux FluxOr; hits give low values; AID 720553; activity change, % (tested at about 1.8 µM);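 active = maximum activity change below -70%; inconclusive = maximum activity change from -70% to -50%; inactive = maximum activity change above -50%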;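 note: thallium influx rate constant from kinetic fluorescence after stimulation buffer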
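Kinetic fluorescence (2 min after stimulation buffer) measures Tl+ influx through KCNH2 3.1 expressed by viral transduction in U2OS cells; the rate constant is normalized against DMSO controls serving as positive and negative references.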
SW480 rereplic = induces DNA re-replication in SW480 colon adenocarcinoma cells; AID 624297; 340,000 compounds, 1.8% hits; SW480 DNA re-replication, Hoechst DNA content imaging, 48 h; Potency, µM (series often up to 46.1 µM), hits mostly activators; note: nearly all actives have a fitted effect of over 55% in size
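Image-based DNA-content assay: after two days of treatment, nuclei were labelled with the DNA dye Hoechst and imaged, and hits were compounds raising the count of nuclei showing high fluorescence intensity.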
KCNH2 WT inh = inhibitors of human wildtype KCNH2 potassium channel; Q12809; U2OS, BacMam KCNH2, thallium flux FluxOr; hits give low values; activity change, % at 1.84 µM; 340,000 compounds, 0.37% hits; AID 720551;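 active = maximum activity change below -70%; inconclusive = maximum activity change between -70% and -50%; inactive = maximum activity change above -50%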
Target sequence (Q12809 whole entry, looked up): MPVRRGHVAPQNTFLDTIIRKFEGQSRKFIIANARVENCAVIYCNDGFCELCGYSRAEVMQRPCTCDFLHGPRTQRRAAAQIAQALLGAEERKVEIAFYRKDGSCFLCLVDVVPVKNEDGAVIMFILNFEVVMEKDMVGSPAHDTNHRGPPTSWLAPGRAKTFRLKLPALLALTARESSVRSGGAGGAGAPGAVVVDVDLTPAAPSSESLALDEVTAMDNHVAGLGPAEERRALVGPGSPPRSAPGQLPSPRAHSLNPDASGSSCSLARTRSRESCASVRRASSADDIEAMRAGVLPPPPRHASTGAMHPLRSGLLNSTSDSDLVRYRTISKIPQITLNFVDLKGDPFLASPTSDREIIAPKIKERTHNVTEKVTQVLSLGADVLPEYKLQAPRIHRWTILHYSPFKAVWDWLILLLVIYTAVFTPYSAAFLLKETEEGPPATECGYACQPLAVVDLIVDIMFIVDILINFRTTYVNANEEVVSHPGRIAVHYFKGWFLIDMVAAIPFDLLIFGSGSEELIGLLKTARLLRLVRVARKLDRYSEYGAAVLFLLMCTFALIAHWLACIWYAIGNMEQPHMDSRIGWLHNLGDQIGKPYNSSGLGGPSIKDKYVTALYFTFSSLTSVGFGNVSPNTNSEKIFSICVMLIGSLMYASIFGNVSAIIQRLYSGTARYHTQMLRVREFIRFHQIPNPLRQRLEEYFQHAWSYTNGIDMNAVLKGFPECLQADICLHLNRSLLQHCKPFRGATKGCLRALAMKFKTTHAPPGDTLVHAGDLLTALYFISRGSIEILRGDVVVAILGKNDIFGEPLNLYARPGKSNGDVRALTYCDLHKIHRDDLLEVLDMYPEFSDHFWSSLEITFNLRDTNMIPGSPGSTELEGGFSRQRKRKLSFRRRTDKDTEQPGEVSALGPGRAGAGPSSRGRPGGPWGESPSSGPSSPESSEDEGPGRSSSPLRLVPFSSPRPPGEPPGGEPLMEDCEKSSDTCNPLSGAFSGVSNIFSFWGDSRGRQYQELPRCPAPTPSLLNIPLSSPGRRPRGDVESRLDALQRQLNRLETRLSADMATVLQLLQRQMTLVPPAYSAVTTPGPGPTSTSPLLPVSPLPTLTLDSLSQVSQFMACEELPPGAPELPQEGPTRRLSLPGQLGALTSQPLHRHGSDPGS
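U2OS cells were transduced with wild-type KCNH2 virus (2.03 x 10^8 / mL) for 4 h at room temperature, then cultured overnight at 37 C. Thallium flux was read with FluxOr dye. Rate constants were normalized to DMSO controls.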
Each line names hits and unclear results; the compound was inactive in the other large screens; ! = not active in a repeat. Unless noted, calls come from the whole dose curve; as a rule, active = well fitted curve in the direction sought with a large enough effect; inconclusive = small, poorly fitted or top-dose-only effect, or another doubt; inactive = no such curve, though single readings can be large; an effect the other way counts as inactive or inconclusive.

O=C(NCCc1ccncc1)Nc1ccc(Cl)c(Cl)c1	MCF10A rerep inconclusive, KCNH2 3.1 block -82
O=C(NCCc1ccccc1)c1ccc(CSc2nc3ccncc3n2Cc2ccccc2F)cc1	none (no result: MCF10A rerep, KCNH2 3.1 block, SW480 rereplic, KCNH2 WT inh)
Cc1ccc(OCC(=O)Nc2ccccc2Sc2ccccc2)c([N+](=O)[O-])n1	KB-V1 MDR tox 18µM
CCOc1cc(C)c(S(=O)(=O)NC2CCCCC2)cc1C	KB-V1 MDR tox inconclusive, KB-3-1 tox inconclusive
COc1cc(-c2c(C#N)c(N)nc3c2CCCC3)ccc1O	none
COc1cccc(CC(=O)OCC(=O)c2cc(OC)c(OC)c(OC)c2)c1	none (no result: KB-V1 MDR tox, KB-3-1 tox)
O=C(O)COc1ccc(/C=C/C(=O)c2ccc(C3CCCCC3)cc2)cc1	MCF10A rerep inconclusive, SW480 rereplic inconclusive
Cc1cc(C2=NNC(=Nc3ccccc3)SC2)c(C)n1C	none
COc1cccc(CNC(=O)CCn2c(=O)c3cccn3c3cccnc32)c1	KB-V1 MDR tox 18µM!, SW480 rereplic inconclusive
COc1cc(C(C(=O)NC2CCCCC2)N(C(=O)Cc2c[nH]c3ccccc23)c2ccc(C)cc2)cc(OC)c1OC (configuration not stated)	KB-V1 MDR tox 23µM, KB-3-1 tox inconclusive
O=C(C=Cc1cccc(Cl)c1)c1ccccc1	MCF10A rerep 18µM, KB-V1 MDR tox inconclusive, KB-3-1 tox inconclusive, SW480 rereplic 15µM
O=C(N/N=C/c1ccc(N2CCOCC2)o1)c1ccccc1[N+](=O)[O-]	MCF10A rerep inconclusive
COCCNc1nc(NCc2ccc(C)cc2C)c2sccc2n1	none (no result: MCF10A rerep, KCNH2 3.1 block, SW480 rereplic, KCNH2 WT inh)
O=C(CN1CCc2ccccc2C1)NC1CCCC1	SW480 rereplic 18µM (no result: KCNH2 WT inh)
CCc1nc2c(OCc3cccc(Cl)c3)cccn2c1N(C)C(=O)c1ccncc1	KB-V1 MDR tox inconclusive (no result: MCF10A rerep, KCNH2 3.1 block, SW480 rereplic, KCNH2 WT inh)
CCOc1ccccc1CNC(=O)C1CCN(c2nnc(C)c3c(C)n(-c4ccc(C)cc4)nc23)CC1	MCF10A rerep 23µM, KB-3-1 tox inconclusive, SW480 rereplic inconclusive
O=C(Nc1nc2ccccc2[nH]1)c1ccccc1F	MCF10A rerep inconclusive, KB-V1 MDR tox 7.3µM, KB-3-1 tox inconclusive, SW480 rereplic inconclusive
COc1ccc(CCN(C)C(=S)NC(=O)c2ccc(F)cc2Cl)cc1OC	KB-V1 MDR tox 14.6µM
Cc1ccc(S[C@@H](CCN2CC[C@H](C)CCC2=O)c2ccccc2)cc1	MCF10A rerep inconclusive, KB-V1 MDR tox 12µM!, KB-3-1 tox inconclusive
CCOc1ccccc1NC(=O)C(=O)NCCc1sc(-c2cccc(F)c2)nc1C	none (no result: MCF10A rerep, KCNH2 3.1 block, SW480 rereplic, KCNH2 WT inh)
O=C(Nc1nc(N2C(=O)c3ccccc3C2=O)n(-c2ccccc2)n1)c1ccc(Cl)cc1	none
Cc1ccc(-n2nnnc2SCC(=O)NCCC2=CCCCC2)c(C)c1	KB-V1 MDR tox 21µM
COC(=O)[C@@]12C[C@@H](CC(=O)NCc3ccccc3)C(=O)N(Cc3ccc4c(c3)OCO4)C1=CCC(C)(C)C2	KB-V1 MDR tox 21µM, KB-3-1 tox inconclusive (no result: MCF10A rerep, KCNH2 3.1 block, SW480 rereplic, KCNH2 WT inh)
O=C(NC1CCCC1)C(=O)N(c1ccccc1F)C(C(=O)NCC1CCCO1)c1cccs1 (configuration not stated)	none
CCNC(=O)C1(C)CCCN(C(=O)c2nc(C)oc2C)C1 (configuration not stated)	none (no result: MCF10A rerep, KCNH2 3.1 block, SW480 rereplic, KCNH2 WT inh)
CCOc1cccc2cc(C(=O)N3CCN(C/C=C/c4ccccc4)CC3)c(=O)oc12	KB-V1 MDR tox 8.2µM
COc1ccc(NC(=O)Cn2c(=O)n(-c3ccc(C)cc3)c(=O)c3c2cnn3C)cc1	none (no result: MCF10A rerep, KCNH2 3.1 block, SW480 rereplic, KCNH2 WT inh)
Cc1ccc(NC(=O)c2ccc(-n3cncn3)c([N+](=O)[O-])c2)cc1F	none
CSc1ccc(C(=O)C2CCCN(S(=O)(=O)N(C)C)C2)cc1 (configuration not stated)	KB-V1 MDR tox 21µM, KB-3-1 tox inconclusive
COc1ccc2[nH]c3c(c2c1)CCN1C(=O)N([C@@H](C)C(=O)NCc2ccc(F)cc2)C(=O)[C@]31C	none
COc1ccc(-c2oc3ncnc(NCCCN4CCOCC4)c3c2-c2ccc(OC)cc2)cc1	MCF10A rerep inconclusive, KB-V1 MDR tox 18.4µM, SW480 rereplic inconclusive
Cc1ccc(NC(=O)CSCC(=O)N(C)Cc2ccc(Cl)c(Cl)c2)cc1	KB-V1 MDR tox 18µM
CCOC(=O)c1c(NC(=O)c2ccccc2N(C)S(=O)(=O)c2ccccc2)sc2c1CCCC2	MCF10A rerep inconclusive, KB-V1 MDR tox 5.8µM, KB-3-1 tox 2.91µM, SW480 rereplic 5.17µM
